Reference: the supplement of paper PMC8975748
Structures can show the parent of a compound that is named as a salt.

system: Saccharomyces cerevisiae BY4741 SeMeCo community; assay: z-score of subpopulation abundance vs DMSO median, subpopulation auxotrophic for HL; higher = larger share of this subpopulation than in DMSO controls; settings: 10 µM; 24 h; SM minimal medium; subpopulation (auxotrophy): HL
Procedure: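 Fluorescent four-plasmid SeMeCo (self-establishing metabolically cooperating S. cerevisiae BY4741 community; plasmids pH-mRuby2, pL-mWasabi, pU-eCFP, pM-TagRFP657) was grown 24 h in minimal SM medium with each Selleck FDA-approved drug at 10 µM in 384-well plates. Cells were fixed and imaged by high-content confocal microscopy. For each auxotrophic subpopulation (and the prototroph), a z-score gives the deviation from the DMSO vehicle-control population median.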

Row | Structure (SMILES) | z-score of subpopulation abundance
1 | CCCCCCCCCCCCCCCC[n+]1ccccc1 [Cetylpyridinium Chloride] | 13.5
2 | C[N+]1(C)[C@@H]2C[C@@H](OC(=O)[C@H](CO)c3ccccc3)C[C@H]1[C@@H]1O[C@@H]12 [Methscopolamine] | -0.05
3 | Nc1nc(N)nc(NC2CC2)n1 [Cyromazine] | -0.97
4 | C[C@@H]1O[C@@H](O[C@H]2C[C@@H](O)[C@]3(CO)[C@H]4[C@H](O)C[C@]5(C)[C@@H](C6=CC(=O)OC6)CC[C@]5(O)[C@@H]4CC[C@]3(O)C2)[C@H](O)[C@H](O)[C@H]1O [Ouabain] | -1.05
5 | NCCc1c[nH]c2ccc(O)cc12 [Serotonin HCl] | -0.74
6 | CCN(CC)CCOC(=O)C(O)(c1ccccc1)c1ccccc1 [Benactyzine hydrochloride] | -0.47
7 | COc1ccc(C(CN(C)C)C2(O)CCCCC2)cc1 (centres undefined) [Venlafaxine] | -1.14
8 | CC(=O)O[C@H]1C[C@@H]2CC[C@@H]3[C@H](CC[C@@]4(C)[C@H]3C[C@H]([N+]3(C)CCCCC3)[C@@H]4OC(C)=O)[C@@]2(C)C[C@@H]1[N+]1(C)CCCCC1 [Pancuronium dibromide] | 0.38
9 | CCOC(=O)Nc1ccc(NCc2ccc(F)cc2)cc1N [Retigabine] | 0.75
10 | CN1C(=O)COc2c(C(=O)NC3CN4CCC3CC4)cc(Cl)cc21 (centres undefined) [Azasetron HCl] | 1.41
11 | CN(C)[C@@H]1C(=O)C(C(N)=O)=C(O)[C@@]2(O)C(=O)C3=C(O)c4c(O)ccc(Cl)c4[C@@](C)(O)[C@H]3C[C@@H]12 [Chlortetracycline HCl] | 0.38
12 | O=c1[nH]c2ccccc2n1CCCN1CCC(n2c(=O)[nH]c3cc(Cl)ccc32)CC1 [Domperidone] | 0.19
13 | COc1ccc(C(CN(C)C)C2(O)CCCCC2)cc1 (centres undefined) [Venlafaxine HCl] | 1.07
14 | CN[C@@H]1[C@@H](O)[C@@H](O[C@@H]2[C@@H](O)[C@H](O[C@H]3O[C@H]([C@@H](C)O)[C@@H](O)[C@H](O)[C@H]3N)[C@@H](N)C[C@H]2N)OC[C@]1(C)O [Geneticin (G418 Sulfate)] | -0.02
15 | CC[N+](C)(CC)CCOC(=O)C(O)(c1ccccc1)c1ccccc1 [Methylbenactyzine Bromide] | -0.61
16 | CCN(C)C(=O)Oc1cccc([C@H](C)N(C)C)c1 [Rivastigmine] | -0.54
17 | NC(=O)CN1CCCC1=O [Piracetam] | 0.98

Row | Structure (SMILES) | z-score of subpopulation abundance
18 | COc1cc2c(cc1OC)C1CC(=O)C(CC(C)C)CN1CC2 (centres undefined) [Tetrabenazine (Xenazine)] | 0.31
19 | CC(C)(O)C(Cl)(Cl)Cl [Chlorobutanol] | -0.54
20 | CC(=O)OCC1=C(C(=O)O)N2C(=O)C(N)C2SC1 (centres undefined) [7-Aminocephalosporanic acid] | -0.23
21 | C=CN1CCCC1=O.II [Povidone iodine] | 2.13
22 | N[C@@H]1C[C@H]1c1ccccc1 [Tranylcypromine (2-PCPA) HCl] | -0.72
23 | CC[C@@]1(O)C(=O)OCc2c1cc1n(c2=O)Cc2cc3ccccc3nc2-1 [Camptothecin] | -0.59
24 | CN1[C@@H]2C[C@@H](OC(=O)[C@H](CO)c3ccccc3)C[C@H]1[C@@H]1O[C@@H]12 [Scopolamine HBr] | -0.91
25 | CC(C)N(CCC(C(N)=O)(c1ccccc1)c1ccccn1)C(C)C (centres undefined) [Disopyramide] | 2.14
26 | C[C@@H]1CC[C@H]2[C@@H](C)C(=O)O[C@@H]3O[C@@]4(C)CC[C@@H]1[C@]32OO4 [Artemisinin] | -0.27
27 | CC[C@H]1[C@@H]2C[C@H]3[C@@H]4N(C)c5ccccc5[C@]45C[C@@H]([C@@H]2[C@H]5O)N3[C@@H]1O [Ajmaline] | -1.02
28 | COC(=O)C1=CCCN(C)C1 [Arecoline HBr] | 0.21
29 | C=CC[C@]1(O)CC[C@H]2[C@@H]3CCC4=CC(=O)CCC4=C3C=C[C@@]21C [Altrenogest] | 0.59
30 | Cc1cc(O)ccc1Cl [Chlorocresol] | -0.86
31 | O=[N+]([O-])C(Br)(CO)CO [Bronopol] | -1.08
32 | Cn1cc(C2=C(c3cn(C4CCN(Cc5ccccn5)CC4)c4ccccc34)C(=O)NC2=O)c2ccccc21 | -1.11
33 | CCC1=C[C@H]2CN3CCc4c([nH]c5ccccc45)[C@](C(=O)OC)(C2)[C@H]13 [Catharanthine] | -1.12
34 | CC1(C)SC2C(N)C(=O)N2C1C(=O)O (centres undefined) [6-Aminopenicillanic acid] | -0.37
